The source of these data is ChEMBL document CHEMBL4513216, “Probing the Open Global Health Chemical Diversity Library for Multistage-Active Starting Points for Next-Generation Antimalarials” (ACS Infect Dis, 2020).

Out of some 68,000 compounds screened, about 2,700 (4%) showed an effect of 50% or more. For the sample, strong results were picked, then their nearest neighbours and some compounds at random.

The subject of this test is Plasmodium berghei. In words: Screen against P. berghei liver stage (PbLuc), transformed with Luciferase, at 2uM. Format: functional, HepG2. The settings on record: tested at 2 uM.
Take `O=C(NCc1cn2cccnc2n1)C1CC(=O)N(Cc2cccnc2)C1` (stereo not drawn): the INHIBITION is on record as -23.46%. The figure for `Cc1nnc(C2CCN(C(=O)c3ccsc3)CC2)s1` is 7.68%; for `Cc1ccnc(C2(C)CCCN2S(=O)(=O)c2c(C)noc2C)n1` (stereo not drawn) it is 15.61%. For the compound `CCN1CC(C(=O)NCCCc2nc(C)c(C)s2)CC1=O` (stereo not drawn), the INHIBITION is recorded as 72.05%.

As to `CCN(CC)C(=O)[C@@H]1C[C@H](N)CN1c1nnc(-c2ccccc2)s1`, the INHIBITION stood at -51.55%. With `Cc1nc(C)n(CC2CCCN2CCCOc2ccc(F)cc2)n1` (stereo not drawn) the figure was -8.1%; with `CN(Cc1ccco1)C[C@@H]1OC[C@H]2CN(Cc3nccs3)CC[C@H]21`, 59.03%. As for `CC(C)(C)c1cnc(CN2CCCC2Cn2cccn2)o1` (stereo not drawn), the INHIBITION turned out to be -50.72%.

`CN1CCN(C)C2(CCN(Cc3ccc(C4CCCCO4)o3)CC2)C1` (stereo not drawn): the INHIBITION is recorded as -6.27%.

Regarding `CC(C)c1nnc2n1CCN(C(=O)c1cc3cc(F)ccc3[nH]1)C2`, the INHIBITION is listed as 31.57%.

In the case of `NC(=O)NCCC(=O)N1CCC(c2cc(Cc3ccccc3)n[nH]2)CC1`, the INHIBITION is 42.27%. The figure for `Cc1cnc(CN(C)Cc2cccc(OC(F)(F)F)c2)cn1` is 8.59%. The figure for `CSCC(C)NS(=O)(=O)c1ccc(C)c(N(C)C)c1` (stereo not drawn) is -1.57%; for `Cc1cc(=O)n2ncnc2n1CC(O)c1cc(F)ccc1F` (stereo not drawn) it is 6.97%; for `COc1cccn(CC(=O)N(C)CCC2CCOCC2)c1=O` it is 69.67%. With `CC(C)c1nn(C)c(N(C)C)c1CNCc1ccnn1C` the figure was 32.93%; with `Cc1nn(C)c(C)c1C(C)NCc1ccsc1` (stereo not drawn), 38.83%; with `CCC(=O)NCc1cc(C2CC2)n(C2CCCC2)n1`, 50.7%.

For `OCCN(Cc1nc(-c2ccc3c(c2)OCO3)no1)CC1CC1`, the INHIBITION is recorded as 83.98%. Regarding `O=C(c1c[nH]c(=O)cn1)N1C[C@H]2CC[C@@H](C1)N(Cc1ccccc1)C2`, the INHIBITION was determined as 24.51%. The figure for `COc1ccc(CCN2C(=O)O[C@@H]3CN(C4CCOCC4)C[C@@H]32)cc1` is 1.42%; for `Cc1ccc(NC(=O)C2CSCN2C(=O)c2cccnc2)c(C)c1` (stereo not drawn) it is -0.12%. In the case of `Cc1ccc(C(=O)N(Cc2ccc(F)cc2F)C2CC2)c(=O)[nH]1`, the INHIBITION stood at 20.76%. The figure for `CCn1c(CN(C)C(=O)c2ccc(OC)nc2)nc2ccccc21` is -33.03%; for `COc1cccc2sc(N3CC(OC(C)=O)C3)nc12` it is -5.98%; for `COc1ccc(C2=CCN(C(=O)C3CCCN(C(N)=O)C3)CC2)cc1` (stereo not drawn) it is -11.91%. With `CNC(=O)CN1C(=O)CCC12CCCN(CCc1ccccc1)C2` (stereo not drawn) the figure was 0.2%.

With `O=C(Cc1csc(-c2ccco2)n1)N1CCSCC1`, the INHIBITION is 50.76%. The figure for `COCc1nc(C(=O)NS(=O)(=O)c2cc(C)ccc2C)cs1` is 25.74%. The figure for `COCCN(CC(F)F)c1cc(C(F)(F)F)nc2ncnn12` is 25.81%; for `CC(C)CN1CCc2[nH]cnc2C12CCN(C(=O)c1ccc[nH]1)CC2` it is 22.43%; for `Cc1ccc(C(CNCc2ccncc2)N2CCOCC2)s1` (stereo not drawn) it is -27.89%. The figure for `Nc1cc(N2CCC(c3cc(Cc4ccccc4)n[nH]3)CC2)ccn1` is 60.35%. With `COCCC1(CNC(=O)Nc2ccnc(C)c2)CCCC1`, the INHIBITION is -37.69%. With `CCc1cc(N(C)CCC(O)c2ccccc2)n2nccc2n1` (stereo not drawn) the figure was 53.12%.

As for `CC(C)c1cncnc1N1CC[C@H](N2CCOCC2)[C@H](CCCO)C1`, the INHIBITION is 68.36%. With `CN(C)c1ccc(C(=O)N2CCCC(n3cccn3)C2)cn1` (stereo not drawn) the figure was 39.54%. The figure for `CC1CCC(O)(CSc2nnnn2C)CC1` (stereo not drawn) is 4.91%. With `CCC(CN1CCCC1)NC(=O)C1(c2cccc(F)c2)CC1` (stereo not drawn) the figure was 6.64%. Turning to `Cc1cccc(C)c1Oc1ncccc1CNC(=O)C1(C)CCCNC1` (stereo not drawn), the INHIBITION was determined as 50.32%.

For `CC(C)c1nn(C)c(Cl)c1CNCc1ccc2c(c1)OCO2`, the INHIBITION is given as 35.65%. For the compound `CCC(CNC(=O)c1nc(=O)[nH][nH]1)Oc1cccc(F)c1` (stereo not drawn), the INHIBITION is given as 6.92%. For the compound `Cc1nc(CN2CCCN(C(=O)CCc3ccco3)CC2)cs1`, the INHIBITION amounted to 11.2%. The figure for `CNC(=O)C(C)(C)NC(=O)c1cc(COc2cccc(C(C)=O)c2)[nH]n1` is -8.74%; for `Cn1cc(C(=O)OCC(N)=O)c(-c2ccc(F)cc2F)n1` it is 19.59%; for `Cc1cnn(CC2CCCN2C(=O)c2ccc(-n3cccn3)nc2)c1` (stereo not drawn) it is -26.85%. The figure for `O=c1cccnn1CC1CN(Cc2ccsc2)Cc2nccn2C1` (stereo not drawn) is -0.51%; for `CNC(=O)C1CCN(Cc2cc3c(cc2O)CCC3)CC1` it is -23.73%; for `CC(C)Oc1cc(N2CCC(C(N)=O)CC2)nc(N)n1` it is 54.41%. The figure for `CCn1ncc2c1CCCC2NCc1ccc(OC)c(F)c1` (stereo not drawn) is 57.81%. Consider `Cc1cnn(CCCNC(=O)NC(C)C(=O)Nc2ccccc2)c1` (stereo not drawn), for which the INHIBITION was determined as -17.39%. With `COCCn1ccc(=O)c(OCC(=O)Nc2ccc(OC)c(Cl)c2)c1C`, the INHIBITION was 30.58%. As for `CN1CCN(C(=O)[C@H]2CC[C@@H]3[C@@H](CCN3Cc3nccs3)O2)CC1`, the INHIBITION is on record as 1.78%. The figure for `Cc1csc(N2CCN(Cc3ccccn3)CC2C)n1` (stereo not drawn) is -13.94%; for `Cc1cnn(CCC(=O)N2CCCN(c3ncccc3C#N)CC2)c1` it is -2.7%. The figure for `O=C(C1CCCC1)N1CCC(c2ccnc(Nc3cnccn3)n2)C1` (stereo not drawn) is 37.81%.

In the case of `O=C(NCCN1CCOCC1)c1ccc(-n2ccc3ccccc32)s1`, the INHIBITION is 52.4%. The figure for `Cc1noc([C@]23COC[C@H]2CN(C(=O)Cc2ccsc2)C3)n1` is 15.36%; for `CN(C)C(=O)N1Cc2nnn(C)c2C(COCc2cccnc2)C1` (stereo not drawn) it is -16.25%; for `COc1nn(C)c2c1CCCN(S(=O)(=O)c1cccc(F)c1)C2` it is 52.47%.

On to `COCc1cn(CC2CCN(Cc3nc(C)c[nH]3)CC2)nn1`, for which the INHIBITION came to -37.15%.

Take `O=C(Cn1nc(-c2ccc(F)cc2)oc1=O)NCCc1ccccc1`: the INHIBITION is recorded as 20.57%. As to `CN(C)C(=O)c1cccc(CN2CCOC(Cn3cncn3)C2)c1` (stereo not drawn), the INHIBITION was 74.35%. For the compound `O=C(c1ccoc1)N1CCC2(C1)CN(c1ncccn1)C2`, the INHIBITION worked out at 25.43%. With `CN1CCCN(C(=O)NCCNc2cnccn2)CC1` the figure was 12.88%.

Turning to `c1ncc(-c2ccc(C3CNCCO3)nc2)cn1` (stereo not drawn), the INHIBITION is given as 27.3%. With `CC(Cn1cc(Br)cn1)C(=O)Nc1ccc(C(N)=O)cc1` (stereo not drawn) the figure was -34.79%; with `Cc1noc(C(C)C)c1C(=O)NCc1ccc(N(C)C)c(F)c1`, -9.17%; with `CCCc1nc(C(=O)NCCN2CCC(c3ccccc3C)C2)cs1` (stereo not drawn), 6.88%. The figure for `CN(C)c1cc(C(=O)NCC2(c3ccc(F)cc3)CC2)ccn1` is 87.73%; for `Cc1ccc(C(=O)N2C[C@H]3CC[C@@H](C2)N(Cc2ccccc2)C3)cn1` it is -17.44%. The figure for `Cc1ccc(CC(=O)N2CCCN(Cc3nccn3C)CC2)cn1` is 5.72%; for `Cc1cc(NC(=O)NC2CCN(C(C)C)CC2)c2ncccc2c1` it is -40.76%. In the case of `N#Cc1ccccc1N1CCCN(C(=O)CCc2ccsc2)CC1`, the INHIBITION was -107.32%. The figure for `Cn1ccnc1CN1CCOC(Cc2ccccc2)C1` (stereo not drawn) is -19.43%.

As to `Cc1cnc(CN(Cc2cccc(O)c2)CC2CC2)cn1`, the INHIBITION came out at -14.45%. With `O=C(CN1CCCC1)N1CCCC(c2cc(=O)n3c(n2)CCCCC3)C1` (stereo not drawn) the figure was 18.22%; with `O=S1(=O)C[C@@H]2[C@H](C1)N(Cc1cccc(O)c1)CCN2CC1CC1`, 59.94%. For the compound `CCc1nc(CN2CCCN(C(=O)COCC3CC3)CC2)cs1`, the INHIBITION stood at 3.9%. The figure for `CCN1C(=O)C(c2ccccc2)CC12CCN(CCO)CC2` (stereo not drawn) is 21.06%; for `CCn1cc(S(=O)(=O)NC(CO)Cc2ccccc2)cn1` (stereo not drawn) it is 29.19%; for `c1ccc(O[C@H]2COCCN(CC3CC3)C2)cc1` it is 20.5%. The figure for `CCc1c(C)nn2c(O)cc(C3CCN(C(=O)C4CC4)C3)nc12` (stereo not drawn) is 11.53%; for `CC(C(=O)Nc1cccc(C(F)(F)F)c1)N(C)CCN1CCOCC1` (stereo not drawn) it is -18.99%; for `Cc1nc(CNC(=O)NC(C)c2ccc3c(c2)OCCO3)cs1` (stereo not drawn) it is 21.69%. The figure for `Cc1cc(C)nc(NCCC(=O)NCCn2ccnc2C)n1` is 28.4%; for `Cc1occc1C(=O)NCC(O)c1ccc(Cl)s1` (stereo not drawn) it is 43.44%; for `COc1ccccc1OCC(=O)N1C[C@@H]2CN(C)CCO[C@@H]2C1` it is 32.04%.

Consider `CCc1noc(C)c1C(=O)N1C[C@H](NS(C)(=O)=O)[C@@H](C2CC2)C1`, for which the INHIBITION is 5.47%. In the case of `Cc1nsc(C(=O)NCCc2ccccc2)n1`, the INHIBITION was -7.16%. The figure for `CC1N(C)C(=O)COC12CCN(Cc1ccsc1)CC2` (stereo not drawn) is -30.38%; for `CC(=O)N(C)CC(=O)NCC1(c2cccc(C)c2)CCCC1` it is 54.29%; for `CC(C)N(C)C(=O)CSCc1ccc(S(=O)(=O)N(C)C)o1` it is 30.34%.

`CC1(C)CCN(S(=O)(=O)N2CCCC(c3cccc(C(=O)O)c3)C2)CC1` (stereo not drawn): the INHIBITION is 19.04%. Take `Cc1cccc(C(=O)N2CCCCC2c2ccc(CN(C)C)cc2)n1` (stereo not drawn): the INHIBITION is -32.59%.

As for `O=C(Cc1ccsc1)NC1CCc2c(ccc(=O)n2CC2CC2)C1` (stereo not drawn), the INHIBITION is reported as 6.85%. With `O=C(COCC1CC1)Nc1ncccc1O` the figure was 25.23%; with `Cc1cnn(CC2CCCCN2Cc2ncc(C(C)(C)C)o2)c1` (stereo not drawn), 30.91%; with `CN(Cc1ccccc1)C1(C(=O)NCC(N)=O)Cc2ccccc2C1`, 6.39%. The figure for `CSC1(CNC(=O)N(C)Cc2sccc2C)CCOCC1` is 57.16%. The figure for `Cc1nn(C)cc1Cn1c(=O)c(C)nc2ccccc21` is 21.57%; for `CC(C)N(C)Cc1cc(=O)n2c(n1)CN(C(=O)c1ccnnc1)CCC2` it is 25.92%.

On to `Cc1nn(C)c(C)c1C(C(=O)O)N1CCc2ccccc2C1` (stereo not drawn), for which the INHIBITION is reported as 11.33%.
